# Calls of active or inactive are those of the source. Unless noted, no rule for the calls is given here.
# What was measured:
# [1] = growth inhibition, single agent or in combination, cell-based, chromothripsis tumors, cisplatin or BGB combos (AID 1671449; in the data active = inhibition above about 80%;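 also: cells exposed for 96 hours; 0% = vehicle DMSO and 100% = killing by high DMSO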); conditions: LFS_MB_P medulloblastoma cells
# [2] = growth inhibition, single agent and combos, cell-based, chromothripsis tumors, cisplatin or BGB combos (AID 1671450; in the data active = inhibition above about 80%;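 also: cells exposed to compound for four days; 0% = vehicle DMSO and 100% = cell killing by high DMSO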); conditions: HDN33 neuroblastoma cells, stronger effect = higher value
# [3] = growth inhibition, single agents and combos, ICB984, cell-based, cisplatin or BGB combos, synergistic combos for chromothripsis tumors (AID 1671451); conditions: ICB984 medulloblastoma cells, drug combinations, stronger effect = higher value;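 also: cells exposed for 96 hours before readout; 0% = vehicle DMSO and 100% = killing by high DMSO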
# [4] = growth inhibition, single agents and combos, LFS_MB_1R, cell-based, cisplatin or BGB combos, synergistic combos for chromothripsis tumors (AID 1671452; in the data active = inhibition above about 80%;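 also: cells exposed for 96 hours before readout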); conditions: LFS_MB_1R medulloblastoma cells, stronger effect = higher value
# [5] = growth inhibition, single agents and combos, HTB85, cell-based, BGB or cisplatin IC20 combos, synergistic combos for chromothripsis tumors (AID 1671453; in the data active = inhibition above about 80%;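 also: cells exposed for 96 hours before readout; 0% = vehicle DMSO and 100% = high DMSO killing control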); conditions: HTB85 osteosarcoma cells, drug combinations, stronger effect = higher value
# [6] = growth inhibition, single agents and combos, CRL2098, cell-based, BGB or cisplatin IC20 combos, synergistic combos for chromothripsis tumors (AID 1671454; in the data active = inhibition above about 80%;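 also: cells exposed for 96 h before readout; 0% = vehicle DMSO and 100% = killing by high DMSO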); conditions: CRL2098 osteosarcoma cells, drug combinations, stronger effect = higher value
# [7] = growth inhibition, single agents and combos, HD-MB03, cell-based, BGB or cisplatin IC20 combos, synergistic combos for chromothripsis tumors (AID 1671455; in the data active = inhibition above about 83%;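 also: 0% = vehicle DMSO and 100% = high DMSO as cytotoxic control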); conditions: HD-MB03 medulloblastoma cells, stronger effect = higher value
# [8] = growth inhibition, single agents and combos, UWB1.289, cell-based, BGB or cisplatin combos, synergistic combos for chromothripsis tumors (AID 1671456; in the data active = inhibition above about 80%;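 also: cells exposed to compound for four days; 0% = vehicle DMSO and 100% = killing by high DMSO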); conditions: UWB1.289 ovarian carcinoma cells, stronger effect = higher value
# [9] = growth inhibition, single agents and combos, LFS_MB_2R, cell-based, cisplatin combos, synergistic combos for chromothripsis tumors (AID 1671457; in the data active = inhibition above about 80%;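 also: cells exposed to compound for four days before readout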); conditions: LFS_MB_2R medulloblastoma cells, stronger effect = higher value
# [10] = growth inhibition, MDA-MB-436, cell-based, BGB or cisplatin combos, synergistic combos for chromothripsis tumors (AID 1671458); conditions: MDA-MB-436 breast carcinoma growth inhibition, drug combinations, stronger effect = higher value;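 also: cells exposed for 96 hours; 0% = vehicle DMSO and 100% = killing by high DMSO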
# [11] = UWB1.289_BRCA1 ovarian cancer growth, cell-based, BGB or cisplatin combinations (AID 1671459; in the data active = inhibition above about 80%); conditions: UWB1.289 BRCA1 ovarian carcinoma, drug combinations, stronger effect = higher value
# [12] = drug combination toxicity in non-malignant astrocytes – cell-based, BGB or cisplatin IC20 combos, cytotoxicity control for chromothriptic childhood tumor combination screen (AID 1671460; in the data active = inhibition above about 80%;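 also: cells exposed to compounds for 96 hours before viability readout; 0% = vehicle and 100% = killing control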); conditions: Human astrocytes, viability inhibition, drug combinations, at 0.5 µM, stronger effect = higher value
# [13] = BT084 cell growth, single and combined drugs, ICGC_MB145, cisplatin and BGB IC40 combos (AID 1671461; in the data active = inhibition above about 80%;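 also: cells exposed to drugs for 96 hours; 0% = vehicle DMSO and 100% = high DMSO full killing control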); conditions: BT084 medulloblastoma cells, drug combinations, stronger effect = higher value
# [14] = RCMB18 cell growth, single agent and combined, cisplatin and BGB IC40 combos (AID 1671462; in the data active = inhibition above about 80%;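 also: cells exposed to compound for four days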); conditions: RCMB18 medulloblastoma cells, stronger effect = higher value
# [15] = CRL1545 cell growth, single agent and combined, cisplatin and BGB IC20 combos (AID 1671464; in the data active = inhibition above about 80%;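 also: cells exposed to compound for 96 hours before readout; 0% = vehicle DMSO and 100% = high DMSO killing control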); conditions: CRL1545 osteosarcoma cells, stronger effect = higher value
# [16] = antimalarial activity against Dd2 strain (AID 2302;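 active = growth inhibition above 50% at the single 2 µM test dose, taken to imply half-maximal potency below 2 µM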;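 also: 0% = DMSO untreated growth and 100% = chloroquine plus artemisinin killed control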); conditions: P. falciparum Dd2 in RBCs, LDH growth readout, 72 h; at 2 µM; stronger effect = higher value
# [17] = human hepatoma cell viability loss – ATP luminescence, cytotoxicity control for P. falciparum antimalarial project, primary screen (AID 2303;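 active = inhibition above 50%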;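 also: 0% = DMSO wells and 100% = digitonin-killed cells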); conditions: HepG2 viability, 24-48 h, at 10 µM, stronger effect = higher value
# [18] = molecular target: L-lactate dehydrogenase (Plasmodium falciparum (isolate CDC / Honduras)) (UniProt Q27743); experiment: PfLDH activity inhibition – cell lysate, 3D7 strain, counter-screen for P. falciparum growth inhibition project (AID 2304);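 also: 0% = vehicle and 100% = reference inhibitor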; conditions: P. falciparum 3D7 crude extract, LDH APAD/NBT absorbance; at 2 µM; stronger effect = higher value
# [19] = inhibition of 3D7 malaria parasite growth – strain 3D7 (AID 2306);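 also: 0% = DMSO wells and 100% = chloroquine plus artemisinin control wells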; conditions: P. falciparum 3D7 erythrocytic growth, LDH absorbance, 72 h; at 2 µM; stronger effect = higher value
# [20] = measured here: combination with BGB IC40, at 0.05 µM
# [21] = measured here: with BGB IC20 combination, at 0.5 µM
# [22] = measured here: with cisplatin IC20 combination, at 0.5 µM
# [23] = measured here: combination with cisplatin, at 0.5 µM
# [24] = measured here: combination with cisplatin, at 5 µM
# Chain of L-lactate dehydrogenase (Plasmodium falciparum (isolate CDC / Honduras)) (Q27743 whole entry, looked up): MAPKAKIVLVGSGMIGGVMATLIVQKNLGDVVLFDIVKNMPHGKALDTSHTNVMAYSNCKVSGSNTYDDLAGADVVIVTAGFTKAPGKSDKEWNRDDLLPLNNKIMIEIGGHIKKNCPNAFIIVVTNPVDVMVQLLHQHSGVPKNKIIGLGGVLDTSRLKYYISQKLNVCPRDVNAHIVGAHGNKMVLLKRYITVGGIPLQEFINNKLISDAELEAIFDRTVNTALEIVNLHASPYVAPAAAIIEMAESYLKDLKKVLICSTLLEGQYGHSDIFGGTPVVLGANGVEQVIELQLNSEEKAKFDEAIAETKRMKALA
smiles,measurement,setting,value
C[C@H](NC(=O)c1ccccc1N=Cc1c(O)ccc2ccccc12)c1ccccc1,inhibition,"[1]; at 0.5 µM, stronger effect = higher value",-32.5% (inactive)
same,inhibition,"[1]; measured here: combination with BGB IC20, at 0.005 µM",-24.4%
same,inhibition,"[1]; measured here: combination with BGB IC40, at 0.005 µM",-29.4%
same,inhibition,[1]; [20],-11%
same,inhibition,"[1]; measured here: combination with cisplatin, at 0.5 µM, stronger effect = higher value",-57.7%
same,inhibition,"[1]; measured here: combination with cisplatin, at 5 µM, stronger effect = higher value",-10%
same,inhibition,"[2]; BGB combo, at 5 µM",-7.69%
same,inhibition,[2]; at 0.5 µM,1.7% (inactive)
same,inhibition,"[2]; cisplatin combo, at 5 µM",-4.45%
same,inhibition,[2]; [21],-2.8%
same,inhibition,[2]; [22],-1.48%
same,inhibition,"[2]; single agent, at 5 µM",7.54%
same,inhibition,"[3]; BGB IC20 combo, at 0.005 µM",1.67%
same,inhibition,"[3]; BGB IC40 combo, at 0.005 µM",-1.06%
same,inhibition,"[3]; BGB IC40 combo, at 0.05 µM",7.65%
same,inhibition,[3]; at 0.5 µM,-7.38% (inactive)
same,inhibition,"[3]; cisplatin combo, at 0.05 µM",3.01%
same,inhibition,"[3]; cisplatin combo, at 0.5 µM",-7.71%
same,inhibition,"[3]; cisplatin combo, at 5 µM",-12.4%
same,inhibition,"[3]; measured here: 5 uM single agent, at 5 µM",5.4%
same,inhibition,[4]; at 0.5 µM,-6.38% (inactive)
same,inhibition,[4]; [20],-9.7%
same,inhibition,[4]; [23],-2.62%
same,inhibition,[4]; [24],12.2%
same,inhibition,[5]; at 0.5 µM,1.08% (inactive)
same,inhibition,"[5]; measured here: with BGB IC20, at 0.5 µM",5.46%
same,inhibition,"[5]; measured here: with BGB IC20, at 5 µM",7.19%
same,inhibition,"[5]; measured here: with cisplatin IC20, at 0.5 µM",-9.86%
same,inhibition,"[5]; measured here: with cisplatin IC20, at 5 µM",-2.37%
same,inhibition,"[5]; single agent, at 5 µM",12.6%
same,inhibition,[6]; at 0.5 µM,5.5% (inactive)
same,inhibition,"[6]; measured here: combination with BGB at IC20, at 0.5 µM",-35.4%
same,inhibition,"[6]; measured here: combination with cisplatin at IC20, at 0.5 µM",58.3%
same,inhibition,[7]; at 0.5 µM,6.83% (inactive)
same,inhibition,"[7]; measured here: combo with BGB at IC20, at 0.5 µM",11.2%
same,inhibition,"[7]; measured here: combo with cisplatin at IC20, at 0.5 µM",5.12%
same,inhibition,[8]; at 0.5 µM,17.4% (inactive)
same,inhibition,"[8]; measured here: inhibition with BGB combination, at 0.05 µM",3.84%
same,inhibition,"[8]; measured here: inhibition with cisplatin combination, at 0.05 µM",5.13%
same,inhibition,[9]; at 0.5 µM,-0.99% (inactive)
same,inhibition,[9]; [23],5.16%
same,inhibition,[9]; [24],4.48%
same,inhibition,[10]; at 0.5 µM,-1.91% (inactive)
same,inhibition,"[10]; measured here: BGB combination, at 0.5 µM",-7.38%
same,inhibition,"[10]; measured here: BGB combination, at 5 µM",-1.84%
same,inhibition,"[10]; measured here: cisplatin combination, at 0.5 µM",-10.5%
same,inhibition,"[10]; measured here: cisplatin combination, at 5 µM",-4.49%
same,inhibition,"[11]; BGB combination, concentration series, at 5 µM",-2.68%
same,inhibition,[11]; at 0.5 µM,1.55% (inactive)
same,inhibition,"[11]; cisplatin combination, concentration series, at 5 µM",4.86%
same,inhibition,[12],3.33% (inactive)
same,inhibition,[12]; measured here: combo with BGB IC20,4.85%
same,inhibition,[12]; measured here: combo with cisplatin IC20,-2.44%
same,inhibition,[13]; at 0.5 µM,-3.76% (inactive)
same,inhibition,"[13]; cisplatin combination, at 0.5 µM",0.659%
same,inhibition,"[13]; cisplatin combination, at 5 µM",-186%
same,inhibition,"[13]; measured here: BGB IC40 combination 0.05 uM, at 0.05 µM",5.69%
same,inhibition,"[13]; single agent, at 5 µM",-0.461%
same,inhibition,[14]; at 0.5 µM,-3.35% (inactive)
same,inhibition,"[14]; cisplatin combo, at 5 µM",-10.8%
same,inhibition,"[14]; measured here: BGB IC40 combination, at 0.05 µM",-9.58%
same,inhibition,[14]; [23],-13.6%
same,inhibition,"[14]; single agent, at 5 µM",3.49%
same,inhibition,[15]; at 0.5 µM,-10.6% (inactive)
same,inhibition,[15]; [21],-16.9%
same,inhibition,[15]; [22],-9.19%
same,inhibition,"[15]; single agent, at 0.05 µM",-20.9%
same,inhibition,"[15]; single agent, at 5 µM",-71%
CC(=NO)C1=C(O)C(c2ccccc2)N(c2ccccc2)C1=O (stereo unspecified),growth inhibition,[16],23% (inactive)
same,inhibition,[17],12% (inactive)
same,inhibition,[18],-1% (inactive)
same,growth inhibition,[19],99% (active)
Oc1cccc(-c2nc3ccc(C4=N[C@H]5CCCC[C@H]5N4)cc3[nH]2)c1,growth inhibition,[16],97% (active)
same,inhibition,[17],-3% (inactive)
same,inhibition,[18],1% (inactive)
same,growth inhibition,[19],98% (active)
COc1cc(C=NNc2ccnc3cc(Cl)ccc23)ccc1O,growth inhibition,[16],100% (active)
same,inhibition,[17],15% (inactive)
same,inhibition,[18],-7% (inactive)
same,growth inhibition,[19],101% (active)
ON=C1CCc2cc(-c3nc(-c4ccc(OCCN5CCCCC5)cc4)[nH]c3-c3ccncc3)ccc21,growth inhibition,[16],54% (active)
same,inhibition,[17],73% (active)
same,inhibition,[18],3% (inactive)
same,growth inhibition,[19],99% (active)
O=[N+]([O-])c1cccc(-c2nc3ccc(C4=N[C@H]5CCCC[C@H]5N4)cc3[nH]2)c1,growth inhibition,[16],81% (active)
same,inhibition,[17],4% (inactive)
same,inhibition,[18],-7% (inactive)
same,growth inhibition,[19],101% (active)
CN(C)c1cc(NN=Cc2cc(Cl)ccc2O)nc(N(C)C)n1,growth inhibition,[16],98% (active)
same,inhibition,[17],3% (inactive)
same,inhibition,[18],0% (inactive)
same,growth inhibition,[19],98% (active)
CCn1c(C=Cc2cc(Br)ccc2O)nc2ccccc2c1=O,growth inhibition,[16],95% (active)
same,inhibition,[17],6% (inactive)
same,inhibition,[18],-5% (inactive)
same,growth inhibition,[19],95% (active)

# — PubChem BioAssay
